TSHR antag – human thyrotropin receptor antagonism; AID 504810; activity change, negative = inhibition, % at 11.5 µM; P16473; 0.2% of 330,000 active; TSHR-expressing cells, TSH-stimulated cAMP HTRF, 2 h; hits give low values;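 active = activity change below a set negative limit, meaning inhibition stronger than a set level, cut at about -70% in these data; inconclusive = activity change between two set negative limits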
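Cell-based HTRF cAMP assay; TSHR cells + compound, TSH EC80 (4nM final), 2 h, 37 deg C. Lysis with anti-cAMP cryptate and cAMP-d2, 30 min RT, read 665/620 nm.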
ELG1 DNA repair – inhibitors of ELG1-dependent DNA repair in HEK293T cells. AID 504467. 2.3% of 330,000 active. HEK293T ELG1-luciferase reporter, luminescence, 16 h; DNA damage induced by 5-fluorouridine. Potency, µM (doses to about 46.1 µM), usual class: inhibitors; note: nearly all actives have a fitted effect of over 55% in size
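In this reporter screen, reduction of luminescence relative to DMSO vehicle indicated activity. Compounds and 5-fluorouridine were added together to 2,000 cells per well, incubated for 16 hr at 37 °C, then developed with ONE-Glo.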
B2AR arrestin – recruits beta-arrestin to the human beta2-adrenergic receptor. P07550. beta-arrestin recruitment to beta2AR, cell-based reporter. Potency, µM (highest dose often 46.1 µM), actives largely listed as activators. 0.02% of 330,000 active; note: nearly all actives have a fitted effect of over 65% in size
Target sequence (P07550 whole entry, looked up): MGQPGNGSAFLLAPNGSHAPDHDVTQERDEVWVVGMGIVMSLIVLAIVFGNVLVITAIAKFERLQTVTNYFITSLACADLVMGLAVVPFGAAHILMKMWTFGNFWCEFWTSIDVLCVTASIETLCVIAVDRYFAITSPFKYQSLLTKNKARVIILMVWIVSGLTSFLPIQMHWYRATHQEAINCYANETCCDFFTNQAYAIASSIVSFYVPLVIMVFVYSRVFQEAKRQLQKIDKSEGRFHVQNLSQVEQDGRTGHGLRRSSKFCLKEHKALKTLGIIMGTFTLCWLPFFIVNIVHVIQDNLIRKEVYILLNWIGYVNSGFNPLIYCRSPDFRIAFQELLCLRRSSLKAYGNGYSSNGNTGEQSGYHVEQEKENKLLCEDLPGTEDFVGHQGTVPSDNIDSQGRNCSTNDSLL
VP16 counter – inhibits Gal4-VP16 luciferase reporter, ROR gamma counter-screen | Drosophila S2 Gal4-VP16 UAS-luciferase, luminescence, 20 h | Potency, µM (series often up to 53.6 µM), usual class: inhibitors | 3.5% of 310,000 active | AID 2546;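 note: Gal4-VP16 expression switched on by copper sulfate through the metallothionein promoter; nearly all actives have a fitted effect of over 50% in size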
RORgamma inh – ROR gamma (mouse) transcription inhibition. Potency, µM (doses to about 53.6 µM), most hits filed as inhibitors. 5.4% of 310,000 active. Drosophila S2 Gal4-RORgamma UAS-luciferase reporter, 20 h. P51450; note: nearly all actives have a fitted effect of over 60% in size
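Luciferase reporter read in Schneider cells carrying Gal4-RORγ (mouse) and UAS-Photinus luciferase; cells given compound 1 h before 700 uM copper sulfate induction, then incubated 20 h at ambient temperature.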
Numbers stand for hits; n = inactive; u = inconclusive; x = not tested or not shown; [ ] = dose if it differs, or a comment. An excerpt weighted towards active compounds, which were near 7.5% of everything screened. Unless noted, calls come from the whole dose curve; as a rule, active = well fitted curve in the direction sought with a large enough effect; inconclusive = small, poorly fitted or top-dose-only effect, or another doubt; inactive = no such curve, though single readings can be large; an effect the other way counts as inactive or inconclusive.

SMILES	TSHR antag	ELG1 DNA repair	B2AR arrestin	VP16 counter	RORgamma inh
O=C(/C=C/c1ccccc1)NC(NC(=S)Nc1cccc(O)c1)C(Cl)(Cl)Cl (centres undefined)	n	u	n	u	n
O=C(OCC(=O)N1CCOCC1)c1ccc(Cl)cc1[N+](=O)[O-]	n	n	n	n	n
COc1cc2c(cc1OC)-c1n[nH]c(=S)n1C(C)(C)C2	n	u	n	u	7.94µM
COC(=O)C(=Cc1ccccc1[N+](=O)[O-])C(=O)OC	n	23.1µM	n	n	u
COCCCNC(=S)NNC(=O)c1cc(-c2cccnc2)nc2ccccc12	n	n	n	n	n
Cc1cccc(NC(=S)Nc2ccccn2)c1C	n	u	n	1.78µM	1.12µM
CC(C)C[C@H](NC(=O)c1nc[nH]c1C(=O)NCc1ccccc1)C(=O)OCc1ccccc1	n	u	n	11µM	4.5µM
O=C(Nc1ccc(Cl)cc1)Nc1nnc(SCc2ccc(Cl)cc2)s1	n	n	n	n	n
CCOc1ccc(CCNC(=O)COC(=O)c2ccc(OC)c(OC)c2OC)cc1OCC	n	9.2µM	n	n	n
COc1cc(OC)cc(C(=O)N[C@H](C(=O)OCC(=O)c2c[nH]c3ccccc23)C(C)C)c1	n	20.6µM	n	x	x
NC(=O)c1cnn2c(C(F)(F)F)cc(-c3ccccc3)nc12	x	x	x	n	n
CCCCCc1cc(=O)oc2c(C(CCN(CC)CC)c3ccc(OC)cc3)c(OC)cc(OC)c12 (centres undefined)	n	n	n	8.91µM	u
COc1cc(C(=O)Nc2cccc(S(=O)(=O)N3CCCC3)c2)c([N+](=O)[O-])cc1OC	n	n	n	x	x
COc1ccc(OCC(=O)Nn2c(-c3ccc(C)cc3)nc3ccccc3c2=O)cc1	n	n	n	6.31µM	n
Cn1c(-c2ccc(N)cc2)nc2ccccc21	n	u	n	n	n
O=C(/C=C/c1cccs1)Nc1nncs1	n	u	n	n	n
O=C(Nc1ccc(Cl)cc1)N(Cc1cccs1)Cc1cccs1	n	u	n	n	u
CCOC(=O)c1nnc(-c2ccccc2)nc1NC	n	n	n	n	n
CCOC(=O)C1=C(COC(=O)C2CC(=O)N(CCc3ccccc3)C2)NC(=O)NC1C (centres undefined)	x	n	n	x	x
COc1ccc(NC(=O)c2ccc(S(=O)(=O)N3CC(C)OC(C)C3)cc2)cc1 (centres undefined)	n	u	n	x	x
Oc1ccc(CCNc2ncnc3ccc(Cl)cc23)cc1	u	u	n	6.31µM	u
Cc1cccn2c(=O)cc(CSc3nnc(NC(=O)COc4ccccc4)s3)nc12	n	x	n	x	x
CC(Oc1ccc(Cl)cc1Cl)c1nc(-c2ccc(NC(=O)c3cccnc3)cc2)no1 (centres undefined)	n	u	n	u	u
CCN(Cc1nc2ccccc2c(=O)[nH]1)Cc1nc2ccsc2c(=O)[nH]1	n	u	n	1µM	0.45µM
O=C1C(Cl)=C(NCCN2CCCCC2)C(=O)c2ccccc21	n	20.6µM	n	u	10µM
SMILES	TSHR antag	ELG1 DNA repair	B2AR arrestin	VP16 counter	RORgamma inh
FC(F)(F)c1nnc(-c2ccccc2)nc1Sc1ccccc1	n	n	n	u	u
COc1cccc(-c2nc(NCc3cnc(C)cn3)c3ccccc3n2)c1	x	x	x	n	n
CN1Cc2c(N3CCOCC3)nc3sc(C(=O)c4ccc(Br)cc4)c(N)c3c2CC1(C)C	n	u	n	u	11µM
Cc1cc(/C=N/n2cnnc2)c(C)n1-c1ccc2c(c1)OCO2	n	n	n	n	n
COc1ccccc1-c1ccc(C(=O)O)o1	n	u	n	n	n
CC(C)C(C)NC(=O)COC(=O)C1CCN(S(=O)(=O)c2ccc3c(c2)OCCO3)CC1 (centres undefined)	n	n	n	x	x
CN(C)/C=C1\NC(=S)N(c2ccccc2)C1=O	n	n	n	n	n
CCOC(=O)c1sc2nc(C)nc(NCc3ccc(Cl)cc3)c2c1C	n	11.6µM	n	n	u
Cn1cccc1/C=N/NC(=O)c1cc(-c2cccs2)nc2ccccc12	n	u	n	u	7.1µM
O=C(NC(=S)Nc1cccc(F)c1)c1cccc([N+](=O)[O-])c1	n	n	n	6.3µM	1.6µM
Cc1cccc(/C=N/NC(=O)c2c(-c3ccccc3)noc2C)c1O	n	n	n	6.31µM	3.98µM
S=c1nc(SCc2ccccc2)[nH]c2ccccc12	n	n	n	10µM	1.41µM
C=COC(=O)/C=C/C	x	x	x	n	n
CC(=O)Nc1cccc(NC(=O)c2ccc3c(c2)CCN3S(=O)(=O)c2ccccc2)c1	n	n	n	n	n
C=CCCCCCCCCC(=O)O	x	x	x	n	n
CCC(C)C(N)C(=O)NC(CC(N)=O)C(=O)NC(CC(C)C)C(=O)NC(CCCCN)C(=O)NC(C)C(=O)NC(CC(C)C)C(=O)NC(C)C(=O)NC(C)C(=O)NC(CC(C)C)C(=O)NC(C)C(=O)NC(CCCCN)C(=O)NC(CCCCN)C(=O)NC(C(=O)NC(CC(C)C)C(N)=O)C(C)CC (centres undefined)	x	x	x	17.8µM	u
O=C(CSc1nnc(-c2ccccc2O)o1)N1CCc2ccccc2C1	n	n	n	u	10µM
COc1ccc2c(c1)C(=O)[C@H](OC(=O)Nc1cc(OC)c(OC)c(OC)c1)[C@@H](c1ccc(OC)c(Br)c1)O2	x	x	x	n	n
COC(=O)C1=C(N)c2ccccc2C1(C#N)c1ccccc1 (centres undefined)	n	n	n	15.8µM	n
C=CC[C@H](CC(=O)NCCO)C(=O)N[C@@H](COC(=O)[C@@H](CC=C)Cc1ccc(F)cc1)Cc1ccccc1	n	n	n	x	x
O=C(Nc1ccc2c(c1)oc1ccccc12)C1CC1	n	u	n	n	n
NNc1ccc(Cc2ccc(Cl)cc2Cl)nn1	n	u	n	u	3.5µM
O=C(N/N=C/C=C/c1ccco1)c1ccncc1	n	u	n	u	10µM
Cc1noc(/C=C/c2ccccn2)c1[N+](=O)[O-]	n	18µM	n	x	x
CCCCn1c(=O)c(-[n+]2ccccc2)c([O-])c2ccccc21	n	n	n	n	11.2µM
SMILES	TSHR antag	ELG1 DNA repair	B2AR arrestin	VP16 counter	RORgamma inh
CCN(Cc1nc2ccccc2c(=O)[nH]1)Cc1nc2cc(OC)c(OC)cc2c(=O)[nH]1	n	u	n	2.2µM	1.3µM
C=CCn1c(SCC(=O)Nc2cc(C)on2)nc2c([nH]c3ccccc32)c1=O	n	n	n	11.2µM	u
COc1ccccc1C(=O)NC(=O)CSc1nnc(C)s1	n	n	n	n	n
CC(NC(=S)NCc1ccc(F)cc1)C12CC3CC(CC(C3)C1)C2 (centres undefined)	n	n	n	5µM	1.8µM
Clc1ccc(Cl)c(Cl)c1Cl	x	x	x	n	n
FC(F)Sc1ccc(NC(=S)NC2CCCC2)cc1	n	n	n	u	11µM
Cc1oc(-c2ccc(Cl)cc2)nc1CN1CCCC(C(=O)NCc2ccccn2)C1 (centres undefined)	n	u	n	n	u
